High-throughput results (PubChem BioAssay)
FMDV antiviral – High Throughput Screening for Foot and Mouth Disease Virus Antivirals; 410,000 compounds, 1.2% hits; FMDV antiviral cell-based qHTS; Potency, µM (doses to about 57.9 µM), usual class: inhibitors; AID 1159524, 2015; calls by dose curve; tested in HEK293T cells; further: read-out not given here; nearly all actives have a fitted effect of over 45% in size
VACV mCherry inh – qHTS for Stage-Specific Inhibitors of Vaccinia Orthopoxvirus: mCherry Reporter Primary qHTS; Potency, µM (titrated, usually from 36.5 µM), most hits filed as inhibitors; AID 720579, 2013; Vaccinia virus mCherry reporter infection, fluorescence; 310,000 compounds, 0.63% hits; calls by dose curve; tested in A549 cells; further: nearly all actives have a fitted effect of over 35% in size
FBPA Giardia inh – qHTS Assay for Inhibitors of Fructose-1,6-bisphosphate Aldolase from Giardia Lamblia; Potency, µM (highest dose often 59.6 µM), hits mostly inhibitors; A8B2U2; purified Giardia FBPA; 290,000 compounds, 0.71% hits; further: nearly all actives have a fitted effect of over 55% in size
Target sequence (A8B2U2 whole entry, looked up): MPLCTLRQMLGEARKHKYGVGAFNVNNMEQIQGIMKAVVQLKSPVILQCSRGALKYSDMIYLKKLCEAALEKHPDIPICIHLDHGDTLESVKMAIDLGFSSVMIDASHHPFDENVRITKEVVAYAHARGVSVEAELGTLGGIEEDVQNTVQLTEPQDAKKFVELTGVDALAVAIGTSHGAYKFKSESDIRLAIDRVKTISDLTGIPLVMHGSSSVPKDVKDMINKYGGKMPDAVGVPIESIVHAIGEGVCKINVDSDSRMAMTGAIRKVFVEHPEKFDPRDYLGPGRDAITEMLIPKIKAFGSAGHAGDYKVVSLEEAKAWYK
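Giardia FBPA (40 nM reagent) was preincubated 10 min at RT with compound (up to 57.5 uM final), then substrate plus GAPDH/TPI/NAD/arsenate coupling system with diaphorase/resazurin was added; resorufin fluorescence (525/598 nm) was read after 20 min.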
HCV inhibitor – qHTS Assay for Inhibitors of Hepatitis C Virus (HCV) | 340,000 compounds, 3.4% hits | Huh7.5.1 HCVcc-Cre infection, luciferase reporter, 44 h | Potency, µM (top dose mostly 41.8 µM), actives largely listed as inhibitors
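A cell-based infection assay in which seeded cells (1,000 per well) receive test compound after 4 h, are inoculated with HCVcc-Cre at approximately 0.5 moi, and are incubated 44 h before luminescence detection.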
HCMV antiviral – qHTS Assay for inhibitors of the human cytomegalovirus (HCMV). HFF cells, HCMV-luciferase reporter, 72 h; active compounds read low. activity change, negative = inhibition, % at 57.5 µM. 410,000 compounds, 4.5% hits; in the data active means activity change below about -60%; inconclusive means no clear call, values can overlap the other calls; inactive means above about -39%
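Human foreskin fibroblasts infected with luciferase-reporter HCMV at MOI 1 PFU/cell, compounds at two doses. Luciferase measured 72 h post infection; normalized to buffer-only basal and Salinomycin (10uM) controls.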
Vaccinia Venus – qHTS for Stage-Specific Inhibitors of Vaccinia Orthopoxvirus: Venus Reporter Primary qHTS. Vaccinia virus Venus reporter expression, fluorescence. 330,000 compounds, 0.46% hits. Potency, µM (top dose mostly 36.5 µM), actives largely listed as inhibitors; calls by dose curve; tested in A549 cells; further: nearly all actives have a fitted effect of over 30% in size
Of the large screens only hits and unclear results are named; the others gave an inactive call; ! = not confirmed by another sample. Hits are enriched below; roughly 7.5% of the tested compounds scored in any of these assays. Unless noted, the call rests on the fitted dose curve; in most records, active means well fitted curve in the direction sought with a large enough effect; inconclusive means small, poorly fitted or top-dose-only effect, or another doubt; inactive means no such curve, though single readings can be large; an effect the other way counts as inactive or inconclusive.

Cc1cc(OCc2cc(C(=O)N(C)CCOc3ccccc3)no2)cc(C)c1Cl	HCV inhibitor inconclusive (no result: VACV mCherry inh, Vaccinia Venus)
Cc1ccc(NC(=S)NCCc2ccc(F)cc2)c(C)c1	HCMV antiviral inconclusive
Cc1nnc(NC(=O)C2CC(=O)N(Cc3ccccc3)C2)s1 (centres undefined)	none (no result: FBPA Giardia inh)
Cc1cc(C)n(-c2nc(NCCCN(C)C)c3c4c(sc3n2)CCCC4)n1	HCV inhibitor inconclusive, HCMV antiviral -98
Cc1ccccc1Cc1nc2cccnc2n1C1CCN(C(=O)CC2NC(=O)c3ccccc32)CC1 (centres undefined)	none (no result: FBPA Giardia inh, HCV inhibitor, HCMV antiviral)
COc1ccc(OC)c(-c2csc(NC(=O)CSc3ccc([N+](=O)[O-])cc3)n2)c1	FMDV antiviral inconclusive, HCV inhibitor 10µM
CCn1c(/C=C/c2cc(Br)ccc2O)nc2ccccc2c1=O	FMDV antiviral inconclusive, HCV inhibitor inconclusive, HCMV antiviral -93 (no result: VACV mCherry inh, Vaccinia Venus)
COc1cc(C2Nc3ccc4ncccc4c3C3=C2C(=O)CCC3)cc(OC)c1O (centres undefined)	FBPA Giardia inh inconclusive, HCV inhibitor inconclusive, Vaccinia Venus inconclusive (no result: VACV mCherry inh)
O=C(Nc1ccccc1)N1CCc2scc[n+]2-c2ccccc21	HCV inhibitor inconclusive, HCMV antiviral -67
CC(=O)NC(=S)Nc1ccc(S(=O)(=O)N2CCOCC2)cc1	none
CCOc1ccccc1NC(=O)Nn1cnnc1	none (no result: FBPA Giardia inh)
O=C(C1CCN(S(=O)(=O)c2ccc(F)cc2)CC1)N1CC=C(c2ccccc2)CC1	FBPA Giardia inh inconclusive, HCV inhibitor inconclusive, HCMV antiviral -101 (no result: VACV mCherry inh, Vaccinia Venus)
S=c1[nH]nc(-c2ccc(Cl)cc2Cl)n1-c1ccc2c(c1)OCCO2	none
CCC1Cc2cc(O)ccc2C2=C1c1ccc(O)cc1CC2CC (centres undefined)	FMDV antiviral inconclusive (no result: VACV mCherry inh, HCV inhibitor, HCMV antiviral, Vaccinia Venus)
C(=C\c1ccc2ccccc2n1)/c1ccc2ccccc2n1	none (no result: FMDV antiviral, FBPA Giardia inh, HCV inhibitor, HCMV antiviral)
Cc1ccccc1NC(=O)c1c(NC(=O)C(F)(F)F)sc2c1CCCCC2	FMDV antiviral inconclusive, VACV mCherry inh inconclusive, HCMV antiviral -102, Vaccinia Venus inconclusive (no result: FBPA Giardia inh, HCV inhibitor)
CCOC(=O)c1c(NC(=O)c2cccs2)sc2c1CCCC2	HCV inhibitor inconclusive
Cc1ccccc1CC(=O)N1CCN(C(=O)c2ccco2)CC1	none (no result: VACV mCherry inh, Vaccinia Venus)
COc1ccccc1CN1CCc2c([nH]c3ccccc23)C1	FBPA Giardia inh inconclusive (no result: VACV mCherry inh, Vaccinia Venus)
CSc1nc2c(c(=O)[nH]c(=O)n2C)n1Cc1ccc(Cl)cc1	HCV inhibitor 25.1µM
Cn1c(N2CCOCC2)c(/C=N/OC(=O)c2ccc(F)cc2)c2ccccc21	HCV inhibitor 3.5µM, HCMV antiviral -95 (no result: VACV mCherry inh, Vaccinia Venus)
O=C(CN1C(=O)c2ccccc2S1(=O)=O)c1ccc2c(c1)OCCCO2	FMDV antiviral 3.2µM, HCMV antiviral -96
COc1ccc(OC)c(CN2CCN(C(=O)c3cc4ccccc4cc3O)CC2)c1	none
COc1ccc(-c2noc(C(C)NC(=O)c3ccco3)n2)cc1OC (centres undefined)	none
O=C(NC(=S)Nc1ccc(N2CCN(C(=O)c3ccccc3)CC2)cc1)c1cccs1	FMDV antiviral inconclusive, HCV inhibitor 32µM, HCMV antiviral -64
O=C(O)c1ccc(N/N=C/c2ccc3nccnc3c2)cc1	FMDV antiviral 7.1µM, HCMV antiviral -78 (no result: VACV mCherry inh, Vaccinia Venus)
CCN(CC)S(=O)(=O)c1cc(NC(=O)CCCOc2ccc(C(C)=O)cc2)ccc1C	FMDV antiviral 16µM, HCV inhibitor 10µM, Vaccinia Venus inconclusive
Cc1ccc(N2CCN(c3ncccc3[N+](=O)[O-])CC2)c(C)c1	HCV inhibitor inconclusive
CC(=O)Oc1ccc(Cl)cc1/C=C/c1ccc2ccccc2n1	HCV inhibitor 7.9µM, Vaccinia Venus inconclusive
CCOc1ccccc1NC(=S)NCCc1ccc(F)cc1	HCV inhibitor inconclusive, HCMV antiviral -64.8 (no result: VACV mCherry inh, Vaccinia Venus)
CCOc1ccc(C(=O)NNC(=O)CN2C(=O)NC3(CCCC3)C2=O)cc1	HCMV antiviral -102 (no result: FBPA Giardia inh)
COc1cc(S(=O)(=O)NCC2(N3CCCCC3)CCCCC2)ccc1NC(C)=O	HCMV antiviral -98 (no result: FBPA Giardia inh)
C[C@H](CO)N1C[C@H](C)[C@H](CN(C)Cc2ccc(Oc3ccccc3)cc2)Oc2cc(Br)ccc2S1(=O)=O	HCMV antiviral -109 (no result: FBPA Giardia inh, HCV inhibitor)
Oc1ccc(/C=C/c2ccc3ccccc3n2)cc1	VACV mCherry inh inconclusive, HCV inhibitor inconclusive, HCMV antiviral -68
